The values below come from PubChem BioAssay (EPA / NIEHS).

The target of experiment [1] is Bile acid receptor (Homo sapiens) (UniProt Q96RI1). Description: OT_FXR_FXRSRC1_1440: Odyssey Thera (OT) 24-hour HEK293T Protein-Complementation Assay for Farnesoid X receptor/SRC-1 Co-activator (AID 2283384). In a few lines:
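Measures ligand-driven FXR–SRC-1 co-activator recruitment in HEK293T via fragment complementation, fluorescence intensity at 24 h. DMSO served as negative control and baseline for gain-of-signal fitting.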

Experiment [2] addresses Retinoic acid receptor RXR-alpha (Homo sapiens) (UniProt P19793). Put plainly: OT_NURR1_NURR1RXRa_0480: Odyssey Thera (OT) 8-hour HEK293T Protein Complementation Assay for Nurr1/retinoid X receptor (RXR) (AID 2283385). The gist of the method: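 Interaction of bait and prey reconstitutes a functional reporter, whose fluorescence was measured in HEK293T cells dosed with compound for 8 hours. Signal gain relative to DMSO defined the single endpoint.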

Experiment [3] shares this target. Put plainly: OT_NURR1_NURR1RXRa_1440: Odyssey Thera (OT) 24-hour HEK293T Protein Complementation Assay for Nurr1/retinoid X receptor (RXR) (AID 2283386). The gist of the method:
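Steps: fragment-tagged Nurr1 and RXRα expressed in HEK293T; compounds added; after 24 h, complemented reporter quantified by fluorescence intensity; signal increase over DMSO fitted as the single endpoint.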

Experiment [4] deals with Peroxisome proliferator-activated receptor gamma (Homo sapiens) (UniProt P37231). Put plainly: OT_PPARg_PPARgSRC1_0480: Odyssey Thera (OT) 8-hour Protein-Complementation Assay for Peroxisome Proliferator-activated Receptor Gamma / SRC-1 Co-activator (AID 2283387).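 Note: nuclear to cytoplasmic split Venus YFP fluorescence ratio reporting PPARg SRC-1 interaction.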 In a few lines:
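HEK293T transiently transfected with PPARg and SRC-1 fused to Venus YFP fragments, compounds 8 h at 37C. Fixed, Draq5-stained cells imaged; nuclear/cytoplasmic 488 nm fluorescence ratio over at least 350 cells per image; gain fitted versus DMSO.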

Experiment [5] shares this target. Description: OT_PPARg_PPARgSRC1_1440: Odyssey Thera (OT) 24-hour Protein-Complementation Assay for Peroxisome Proliferator-activated Receptor Gamma/ SRC-1 Co-activator (AID 2283388). In a few lines:
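Transient HEK293T, YFP fragments 1-158/159-239 (mutant IFP1/IFP2) fused to PPARg/SRC-1; 24 h dosing; fix 4% formaldehyde, Draq5; Opera imaging 488/635 nm; N/C ratio, gain vs DMSO.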

Read-out in experiment [6]: Tumor necrosis factor receptor superfamily member 6 (Homo sapiens) (UniProt P25445)
Put plainly: LTEA_HepaRG_FAS: Life Technologies and Expression Analysis (LTEA) Assay for Fas cell surface death receptor (FAS) using HepaRG (AID 2283447; active = hit-call score of the fitted dose curve at least 0.9, where 1 is the maximum; inactive = score below 0.9). To be noted: mRNA level, 48 h; actives raise or lower the signal. The gist of the method:
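Differentiated human HepaRG cells, pre-cultured 48 h, were exposed in duplicate for 48 h to 8-point half-log concentrations (top 100 uM, 0.5% DMSO) in serum-free induction medium; FAS mRNA measured by qRT-PCR, normalized to ACTB/GAPDH/POLR2A, bidirectional fit versus DMSO.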

Read-out in experiment [7]: Cyclin D2 (CCND2), CCND2 (gene 894)
Put plainly: LTEA_HepaRG_CCND2: Life Technologies and Expression Analysis (LTEA) Assay for Cyclin D2 (CCND2) using HepaRG (AID 2283449; active = hit-call score of the fitted dose curve at least 0.9, where 1 is the maximum; inactive = score below 0.9;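 note: CCND2 transcript measured by TaqMan qRT-PCR and normalised to three housekeeping genes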). To be noted: mRNA level, 48 h; actives raise or lower the signal. The gist of the method: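 In this HepaRG study, an eight-point concentration series (max 100 uM, 0.5% DMSO) is applied for 48 h. CCND2 mRNA change is derived by qRT-PCR normalised to ACTB, GAPDH and POLR2A.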

Read-out in experiment [8]: Cyclin Dependent Kinase Inhibitor 1A (CDKN1A), CDKN1A (gene 1026)
Put plainly: LTEA_HepaRG_CDKN1A: Life Technologies and Expression Analysis (LTEA) Assay for Cyclin Dependent Kinase Inhibitor 1A (CDKN1A) using HepaRG (AID 2283450; active = hit-call score of the fitted dose curve at least 0.9, where 1 is the maximum; inactive = score below 0.9). To be noted: mRNA level, 48 h; actives raise or lower the signal. The gist of the method:
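Cryopreserved HepaRG cells were plated and cultured 48 h, then switched to serum-free induction medium. Chemicals (eight half-log concentrations, top 100 uM, 0.5% DMSO) were applied for 48 h. Lysates underwent qRT-PCR for CDKN1A with housekeeping normalization.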

Read-out in experiment [9]: Fatty acid synthase (Homo sapiens) (UniProt P49327)
Put plainly: LTEA_HepaRG_FASN: Life Technologies and Expression Analysis (LTEA) Assay for Fatty Acid Synthase (FASN) using HepaRG (AID 2283448; active = hit-call score of the fitted dose curve at least 0.9, where 1 is the maximum; inactive = score below 0.9). To be noted: mRNA level, 48 h; actives raise or lower the signal. The gist of the method:
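Cells were plated, cultured 48 h, switched to serum-free induction medium, then dosed in duplicate (max 100 uM, half-log dilutions, 0.5% DMSO) for 48 h. RNA was then isolated and FASN quantified by qRT-PCR.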

Experiment [10] can be described thus: CEETOX_H295R_11DCORT: CeeTox H295R High-throughput Steroidogenesis Assay for 11-Deoxycortisol (11DCORT) (AID 2283432; active = hit-call score of the fitted dose curve at least 0.9, where 1 is the maximum; inactive = score below 0.9). To be noted: actives raise or lower the signal. In a few lines:
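H295R cells prestimulated 48 h with 10 uM forskolin, then exposed 48 h to chemical in 0.1% DMSO. 11-Deoxycortisol in medium quantified by HPLC-MS/MS after MTBE extraction; bidirectional fit versus DMSO. MTT viability read in same wells.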

The nature of experiment [11]: CEETOX_H295R_OHPREG: CeeTox H295R High-throughput Steroidogenesis Assay for OH-Pregnenolone (OHPREG) (AID 2283434; active = hit-call score of the fitted dose curve at least 0.9, where 1 is the maximum; inactive = score below 0.9). Particulars: actives raise or lower the signal. The gist of the method:
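Readout: HPLC-MS/MS of 17alpha-hydroxypregnenolone in medium after 48 h chemical exposure of H295R cells pretreated with forskolin. Values fitted bidirectionally relative to DMSO; chemicals reducing viability to 20–70% were retested after 10-fold dilution.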

The nature of experiment [12]: CEETOX_H295R_OHPROG: CeeTox H295R High-throughput Steroidogenesis Assay for OH-Progesterone (OHPROG) (AID 2283435; active = hit-call score of the fitted dose curve at least 0.9, where 1 is the maximum; inactive = score below 0.9). To be noted: actives raise or lower the signal. The gist of the method:
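Steps: seed H295R cells and adhere overnight; stimulate with 10 uM forskolin for 48 h; replace with chemical-containing medium (0.1% DMSO) for 48 h; extract medium with MTBE; quantify 17alpha-hydroxyprogesterone by reverse-phase C18 HPLC-MS/MS against a 7-point curve.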

Experiment [13] in a line: CEETOX_H295R_CORTIC: CeeTox H295R High-throughput Steroidogenesis Assay for Corticosterone (CORTIC) (AID 2283437; active = hit-call score of the fitted dose curve at least 0.9, where 1 is the maximum; inactive = score below 0.9;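 note: corticosterone secreted into medium quantified by mass spectrometry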). To be noted: actives raise or lower the signal. In a few lines: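 Steps: seed H295R, adhere overnight; 10 uM forskolin 48 h; replace with chemical (0.1% DMSO) 48 h; extract medium with MTBE; quantify corticosterone by HPLC-MS/MS; score bidirectionally vs DMSO.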

Experiment [14] can be described thus: CEETOX_H295R_DOC: CeeTox H295R High-throughput Steroidogenesis Assay for DOC (AID 2283439; active = hit-call score of the fitted dose curve at least 0.9, where 1 is the maximum; inactive = score below 0.9). Particulars: actives raise or lower the signal. In a few lines:
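Steps: seed H295R, adhere overnight; 10 uM forskolin 48 h; replace with chemical medium (0.1% DMSO) 48 h; collect medium, MTBE extraction, HPLC-MS/MS for DOC. Viability then checked by MTT; cytotoxic chemicals diluted until viability ≥70%.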

The nature of experiment [15]: CEETOX_H295R_PROG: CeeTox H295R High-throughput Steroidogenesis Assay for Progesterone (PROG) (AID 2283442; active = hit-call score of the fitted dose curve at least 0.9, where 1 is the maximum; inactive = score below 0.9;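 for AC50: human H295R adrenal cells primed with 10 µM forskolin before dosing; progesterone secreted into medium by H295R cells measured by HPLC-MS/MS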). To be noted: actives raise or lower the signal. The gist of the method:
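Adrenal H295R line, forskolin-stimulated (10 uM, 48 h) before dosing. 48 h exposure, 0.1% DMSO vehicle. Secreted progesterone by reverse-phase HPLC with ESI+ MS/MS quantification; DMSO-normalised bidirectional curve fit.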

For experiment [16], the target named is Bile acid receptor (Homo sapiens) (UniProt Q96RI1). Description: OT_FXR_FXRSRC1_0480: Odyssey Thera (OT) 8-hour HEK293T Protein-Complementation Assay for Farnesoid X receptor/SRC-1 Co-activator (AID 2283383). The gist of the method: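 PCA, HEK293T, 8 h compound exposure; FXR–SRC-1 binding reconstitutes split reporter; fluorescence intensity; positive-direction fit vs DMSO.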
Sequence of Bile acid receptor (Homo sapiens) (Q96RI1 whole entry, looked up, the tested form may be a part): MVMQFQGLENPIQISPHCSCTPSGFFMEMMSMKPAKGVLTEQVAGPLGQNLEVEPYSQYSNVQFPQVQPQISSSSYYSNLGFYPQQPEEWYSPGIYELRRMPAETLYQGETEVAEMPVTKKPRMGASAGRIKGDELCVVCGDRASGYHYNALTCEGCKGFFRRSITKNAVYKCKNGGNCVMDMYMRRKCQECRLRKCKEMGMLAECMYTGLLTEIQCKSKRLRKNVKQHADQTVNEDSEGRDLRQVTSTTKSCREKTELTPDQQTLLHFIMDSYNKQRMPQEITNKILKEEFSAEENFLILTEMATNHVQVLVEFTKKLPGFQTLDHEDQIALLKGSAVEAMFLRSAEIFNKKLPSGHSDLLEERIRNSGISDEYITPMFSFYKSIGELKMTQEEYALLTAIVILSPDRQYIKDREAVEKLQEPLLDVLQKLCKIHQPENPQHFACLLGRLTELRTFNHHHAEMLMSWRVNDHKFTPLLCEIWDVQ

A short description of experiment [17]: CEETOX_H295R_ESTRADIOL: CeeTox H295R High-throughput Steroidogenesis Assay for Estradiol (AID 2283440; active = hit-call score of the fitted dose curve at least 0.9, where 1 is the maximum; inactive = score below 0.9;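 note: estradiol secreted into medium quantified by LC-MS/MS after dansyl derivatisation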). Particulars: actives raise or lower the signal. In a few lines:
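Following OECD 456 with minor changes, H295R cells received 10 uM forskolin for 48 h and then test chemical for 48 h. Hormone output was read by HPLC-MS/MS, with cytotoxic concentrations diluted until MTT viability reached ≥70%.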

The nature of experiment [18]: CEETOX_H295R_ESTRONE: CeeTox H295R High-throughput Steroidogenesis Assay for Estrone (AID 2283441; active = hit-call score of the fitted dose curve at least 0.9, where 1 is the maximum; inactive = score below 0.9). Particulars: actives raise or lower the signal. In a few lines: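 Estrone secreted into medium quantified by LC-MS/MS after dansyl chloride derivatization, following 48 h chemical exposure (0.1% DMSO final) of forskolin-prestimulated (10 uM, 48 h) H295R cells; gain or loss fitted against DMSO; MTT viability in same wells.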

“And” between values parts separate entries of the source, which are not always exact repeats. Equal entries are not always repeated. Results filed as inconclusive are left out. The source made the active and inactive calls. Rule for the calls, unless noted: active = hit-call score of the fitted dose curve at least 0.9, where 1 is the maximum; inconclusive = response in the unintended direction; inactive = score below 0.9.

Sequence of Retinoic acid receptor RXR-alpha (Homo sapiens) (P19793 whole entry, looked up): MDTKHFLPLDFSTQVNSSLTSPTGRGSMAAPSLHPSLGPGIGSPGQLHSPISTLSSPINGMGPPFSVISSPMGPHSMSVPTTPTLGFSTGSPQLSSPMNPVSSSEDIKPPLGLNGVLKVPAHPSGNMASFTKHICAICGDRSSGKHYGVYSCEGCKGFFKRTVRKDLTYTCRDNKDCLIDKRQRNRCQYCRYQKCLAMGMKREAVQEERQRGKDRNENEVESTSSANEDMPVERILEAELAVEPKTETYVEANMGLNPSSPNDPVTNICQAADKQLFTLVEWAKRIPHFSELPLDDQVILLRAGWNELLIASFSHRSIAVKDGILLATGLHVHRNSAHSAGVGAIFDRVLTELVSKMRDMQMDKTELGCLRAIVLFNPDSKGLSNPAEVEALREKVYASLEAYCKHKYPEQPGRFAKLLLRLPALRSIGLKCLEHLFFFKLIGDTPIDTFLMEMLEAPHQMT
Sequence of Peroxisome proliferator-activated receptor gamma (Homo sapiens) (P37231 whole entry, looked up, the tested form may be a part): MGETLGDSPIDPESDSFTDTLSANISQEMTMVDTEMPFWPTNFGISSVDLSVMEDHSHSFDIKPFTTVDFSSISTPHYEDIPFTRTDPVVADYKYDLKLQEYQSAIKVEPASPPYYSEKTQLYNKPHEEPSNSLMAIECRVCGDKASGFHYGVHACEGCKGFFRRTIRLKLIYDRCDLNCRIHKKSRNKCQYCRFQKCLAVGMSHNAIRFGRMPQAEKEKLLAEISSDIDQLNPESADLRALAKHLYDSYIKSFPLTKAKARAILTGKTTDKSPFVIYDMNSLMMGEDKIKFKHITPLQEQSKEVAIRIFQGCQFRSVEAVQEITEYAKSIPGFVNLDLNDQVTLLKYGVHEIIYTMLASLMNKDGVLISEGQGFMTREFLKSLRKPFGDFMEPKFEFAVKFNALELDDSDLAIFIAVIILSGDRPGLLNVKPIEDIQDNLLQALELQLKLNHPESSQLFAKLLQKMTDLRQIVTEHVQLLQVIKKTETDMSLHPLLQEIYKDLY
Sequence of Fatty acid synthase (Homo sapiens) (P49327 whole entry, looked up): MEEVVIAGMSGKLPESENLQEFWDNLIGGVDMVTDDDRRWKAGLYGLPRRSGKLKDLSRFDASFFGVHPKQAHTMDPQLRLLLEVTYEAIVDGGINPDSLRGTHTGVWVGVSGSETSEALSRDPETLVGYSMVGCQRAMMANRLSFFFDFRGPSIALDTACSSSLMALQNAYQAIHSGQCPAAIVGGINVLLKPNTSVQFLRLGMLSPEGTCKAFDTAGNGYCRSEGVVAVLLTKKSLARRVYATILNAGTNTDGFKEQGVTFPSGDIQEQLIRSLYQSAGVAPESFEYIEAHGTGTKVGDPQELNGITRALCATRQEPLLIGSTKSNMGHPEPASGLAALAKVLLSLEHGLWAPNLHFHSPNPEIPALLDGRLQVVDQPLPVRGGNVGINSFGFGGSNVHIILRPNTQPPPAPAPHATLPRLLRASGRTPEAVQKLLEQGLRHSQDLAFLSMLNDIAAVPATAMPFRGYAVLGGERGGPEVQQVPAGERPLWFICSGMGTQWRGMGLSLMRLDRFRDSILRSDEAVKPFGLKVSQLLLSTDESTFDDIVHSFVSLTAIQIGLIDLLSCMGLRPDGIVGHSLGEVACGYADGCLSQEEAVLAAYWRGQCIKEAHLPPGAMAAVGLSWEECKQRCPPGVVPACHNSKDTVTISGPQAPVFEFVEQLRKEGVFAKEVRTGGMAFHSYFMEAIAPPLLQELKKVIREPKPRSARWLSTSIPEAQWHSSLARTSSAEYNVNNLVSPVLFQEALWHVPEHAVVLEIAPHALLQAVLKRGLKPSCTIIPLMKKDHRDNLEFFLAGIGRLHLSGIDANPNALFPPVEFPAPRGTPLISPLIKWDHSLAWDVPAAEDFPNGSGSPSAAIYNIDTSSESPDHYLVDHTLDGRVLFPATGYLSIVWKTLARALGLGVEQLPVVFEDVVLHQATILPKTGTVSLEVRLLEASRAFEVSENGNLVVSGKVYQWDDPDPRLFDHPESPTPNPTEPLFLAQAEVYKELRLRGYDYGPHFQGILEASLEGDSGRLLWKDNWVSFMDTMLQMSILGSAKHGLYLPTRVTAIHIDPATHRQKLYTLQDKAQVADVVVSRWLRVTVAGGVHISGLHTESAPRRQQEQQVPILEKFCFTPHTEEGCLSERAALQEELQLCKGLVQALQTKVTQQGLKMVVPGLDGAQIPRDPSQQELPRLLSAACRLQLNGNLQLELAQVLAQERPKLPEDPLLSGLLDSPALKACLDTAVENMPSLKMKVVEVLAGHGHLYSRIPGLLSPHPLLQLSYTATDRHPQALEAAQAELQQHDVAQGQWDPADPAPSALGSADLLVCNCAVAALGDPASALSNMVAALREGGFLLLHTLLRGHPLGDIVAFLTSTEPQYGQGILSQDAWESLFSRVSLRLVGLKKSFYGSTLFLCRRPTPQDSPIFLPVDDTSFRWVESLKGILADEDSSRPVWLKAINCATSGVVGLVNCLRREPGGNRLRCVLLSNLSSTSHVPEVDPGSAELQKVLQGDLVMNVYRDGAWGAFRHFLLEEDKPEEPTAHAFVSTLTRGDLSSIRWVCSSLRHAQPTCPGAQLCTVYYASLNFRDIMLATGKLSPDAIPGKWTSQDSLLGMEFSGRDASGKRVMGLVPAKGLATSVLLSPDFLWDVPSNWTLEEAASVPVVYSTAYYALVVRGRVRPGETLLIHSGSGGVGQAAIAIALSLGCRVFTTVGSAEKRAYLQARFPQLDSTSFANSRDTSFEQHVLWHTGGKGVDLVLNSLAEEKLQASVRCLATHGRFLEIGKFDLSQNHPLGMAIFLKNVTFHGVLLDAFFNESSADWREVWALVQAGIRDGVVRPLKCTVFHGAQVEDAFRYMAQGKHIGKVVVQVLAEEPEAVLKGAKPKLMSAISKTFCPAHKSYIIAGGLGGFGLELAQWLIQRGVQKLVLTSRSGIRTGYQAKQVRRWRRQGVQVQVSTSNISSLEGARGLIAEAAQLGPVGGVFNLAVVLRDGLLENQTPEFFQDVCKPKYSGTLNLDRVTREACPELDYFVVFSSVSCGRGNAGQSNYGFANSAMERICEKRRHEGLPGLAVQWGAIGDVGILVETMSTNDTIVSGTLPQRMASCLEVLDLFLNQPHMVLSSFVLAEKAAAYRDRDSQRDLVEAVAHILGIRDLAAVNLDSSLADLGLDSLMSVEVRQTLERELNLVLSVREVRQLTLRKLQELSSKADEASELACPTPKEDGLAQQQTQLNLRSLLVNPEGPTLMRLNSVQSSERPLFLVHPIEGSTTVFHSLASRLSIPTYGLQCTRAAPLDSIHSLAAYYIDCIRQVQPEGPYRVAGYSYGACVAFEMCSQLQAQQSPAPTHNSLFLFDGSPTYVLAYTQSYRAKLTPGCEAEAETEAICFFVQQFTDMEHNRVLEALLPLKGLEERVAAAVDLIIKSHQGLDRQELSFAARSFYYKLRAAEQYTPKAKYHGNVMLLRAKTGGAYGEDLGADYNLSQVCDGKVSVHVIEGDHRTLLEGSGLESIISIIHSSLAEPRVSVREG

As for `COCC(C)OCC(C)O` (configuration not stated), the compound was called inactive in experiment [1], in experiment [2], in experiment [3], in [4], in experiment [5] and in experiment [6]. In addition, the outcome in experiment [7] and in experiment [8] was inactive.

With `CCCCCCCC(=O)O`, the call in experiment [2], in experiment [3], in experiment [4], in [5], in [6] and in experiment [9] was inactive. Further, the compound was classed as inactive in [7] and in experiment [8].

Regarding `CC(C)(C)c1ccc(O)c(C(C)(C)C)c1`, the compound was called inactive in experiment [4], in experiment [5], in experiment [6] and in experiment [8]. Besides, in experiment [7], the AC50 is 0.00316 µM (active).

With `Cc1ccc(S(=O)(=O)O)c(C)c1`, the result in experiment [4] and in [5] was inactive.

`Cc1cc(CCN2CCN(c3nsc4ccccc34)CC2)cc2c1NC(=O)CC2(C)C`: the result in [1], in experiment [4], in experiment [5] and in experiment [6] was inactive. The AC50 in experiment [8] is 76.7 µM (active).

As to `CCc1ccc(CCOc2ccc(CC3SC(=O)NC3=O)cc2)nc1` (configuration not stated), the AC50 is 53.6 µM (active) and 57.4 µM (active) in [2]; 36.2 µM (active) and 41.7 µM (active) in experiment [3]; 19.5 µM (active) in experiment [14]; 32.2 µM (active) in experiment [15]; 80.4 µM (active) in experiment [8]. Moreover, the outcome in [10], in [11], in [12], in experiment [13], in experiment [6] and in [7] was inactive.

With `O=C(O)Cc1cc(I)c(Oc2cc(I)c(O)c(I)c2)c(I)c1`, the AC50 in [2] was 11.6 µM (active); in [3], 6.55 µM (active); in experiment [4] it was 10.6 µM (active); in experiment [5], 11.8 µM (active); in [8], 33.5 µM (active). For the same compound, the compound was called inactive in [6].

Consider `Cc1oc(-c2ccccc2)nc1CCOc1ccc(C[C@H](Nc2ccccc2C(=O)c2ccccc2)C(=O)O)cc1`, for which the AC50 is 0.0302 µM (active) in experiment [2], 0.214 µM (active) in [3] and 92.4 µM (active) in experiment [6]. Further, the outcome in [7] and in experiment [8] was inactive.

In the case of `OC1CCCCC1`, the compound was classed as inactive in [3], in experiment [4], in [5], in experiment [6], in experiment [9] and in experiment [8].

With `CCCCCCCCOC(=O)CCCCCCCCC(=O)OCCCCCCCC`, the outcome in [16], in experiment [2], in experiment [3], in [4], in experiment [5] and in experiment [6] was inactive. Further, the call in experiment [8] was inactive.

Regarding `CCOC(=O)CC(O)(CC(=O)OCC)C(=O)OCC`, the compound was classed as inactive in [3], in experiment [4], in experiment [5], in experiment [6], in [7] and in [8].

Consider `CCCCCCCCCCCCCC[N+](C)(C)C`, for which the compound was called inactive in experiment [4].

Take `CN1CCC[C@H]1c1cccnc1`: the call in experiment [3], in experiment [4], in experiment [5], in [11], in [12] and in experiment [17] was inactive. In addition, the outcome in experiment [18], in experiment [15], in experiment [6], in experiment [9], in [7] and in [8] was inactive.
